Compounds with a hit are over-represented: about 32% of the library has one in this group of screens.
CYP2C9 inh: blocks human cytochrome P450 2C9; 96,000 compounds, 20% hits; CYP2C9 Supersomes, luciferin-H conversion, luminescence; inhibition, % at 5 µM;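 active means blocking of liver enzyme CYP2C9 beyond about 50% at 5 µM, limit read from the data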
PostGolgi yeast: growth inhibition of a yeast mutant, post-Golgi transport screen; post-Golgi transport phenotypic cell assay; inhibition, % at 10 µM; 98,000 compounds, 0.9% hits; AID 739;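 further: yeast cells grown in 1536-well plates; yeast grown about 18 h at 30C before absorbance read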
PostGolgi ctrl: yeast control strain growth, post-Golgi counter-screen; efflux-deficient yeast background strain, growth absorbance A615, 16 h; inhibition, % at 10 µM; AID 738; 98,000 compounds, 5% hits
CYP2C19 act: activators of human cytochrome P450 2C19. activation factor at 5 µM. recombinant CYP2C19, luciferin-H EGE luminescence; hits give high values; 0 = fully inhibited enzyme, 1 = untreated enzyme. AID 1025. 96,000 tested, under 10 active;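 active means activation factor of at least 2 at 5 µM in the primary screen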
Target sequence (P33261 whole entry, looked up): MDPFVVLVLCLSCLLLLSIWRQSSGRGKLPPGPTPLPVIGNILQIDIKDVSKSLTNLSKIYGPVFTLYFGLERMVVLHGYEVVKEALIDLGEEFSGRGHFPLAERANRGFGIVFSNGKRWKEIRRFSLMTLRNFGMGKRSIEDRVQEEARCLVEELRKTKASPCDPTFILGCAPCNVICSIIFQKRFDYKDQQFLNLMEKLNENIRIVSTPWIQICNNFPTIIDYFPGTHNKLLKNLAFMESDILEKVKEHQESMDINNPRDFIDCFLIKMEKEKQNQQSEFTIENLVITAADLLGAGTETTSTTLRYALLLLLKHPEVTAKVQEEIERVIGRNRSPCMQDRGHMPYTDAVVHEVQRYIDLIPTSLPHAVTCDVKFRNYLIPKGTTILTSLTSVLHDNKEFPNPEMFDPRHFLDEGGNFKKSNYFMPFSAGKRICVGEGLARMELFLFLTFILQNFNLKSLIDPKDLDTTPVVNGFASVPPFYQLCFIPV
CYP2C19 inh: human CYP2C19 inhibition. P33261. CYP2C19 Supersomes, luciferin-H EGE luminescence, 30 min. inhibition, % at 5 µM. 96,000 compounds, 21% hits. AID 778;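 active means CYP2C19 inhibition above a set limit at 5 µM in the primary screen, cut at about 50% in these data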
CYP2C9 act: CYP2C9 (human) activation. P11712. recombinant CYP2C9, luciferin-H conversion, luminescence; hits give high values; factor 1 = untreated enzyme, 0 = blocked. activation factor at 5 µM. 96,000 compounds, 1.4% hits. AID 1024;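 active means activation factor of 2 or more for CYP2C9 at a 5 µM dose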
Numbers stand for hits. Unless noted, no stated cut-off is given here; in the data, active means inhibition above about 30%; inactive means the rest.

For CCOC(=O)C(NC(C)=O)(N1CCc2ccccc2C1)C(F)(F)F (stereo not given) the results were CYP2C9 inh 91.7, PostGolgi yeast inactive, PostGolgi ctrl inactive, CYP2C19 act inactive, CYP2C19 inh 74.8 and CYP2C9 act inactive.
For CC1CCN(S(=O)(=O)N2CCC(C(=O)NCc3cccs3)CC2)CC1 the results were CYP2C9 inh inactive, PostGolgi yeast inactive, PostGolgi ctrl inactive, CYP2C19 act inactive, CYP2C19 inh inactive and CYP2C9 act inactive.
For COc1cc2[nH]c3c(=O)n(CCN4CCCCC4)cnc3c2cc1OC the results were CYP2C9 inh inactive, PostGolgi yeast inactive, PostGolgi ctrl inactive, CYP2C19 act inactive, CYP2C19 inh inactive and CYP2C9 act inactive.
`c1ccc(Cn2ncc3c2ncn2c(-c4ccncc4)nnc32)cc1` gave CYP2C9 inh inactive, CYP2C19 act inactive, CYP2C19 inh 85 and CYP2C9 act inactive.
Screening CSc1cccc(NS(=O)(=O)c2cccc3nsnc23)c1 returned CYP2C9 inh 64.3, PostGolgi yeast inactive, PostGolgi ctrl inactive, CYP2C19 act inactive, CYP2C19 inh 57.5 and CYP2C9 act inactive.
COc1ccc(NC(=O)C2=C(C)C(=O)OC23CCC(C)CC3)c(OC)c1 (stereo not given) was read as CYP2C9 inh 76.7, PostGolgi yeast inactive, PostGolgi ctrl inactive, CYP2C19 act inactive, CYP2C19 inh 87.1 and CYP2C9 act inactive.
`CN=c1scc(C)n1/N=C/c1ccc(O)cc1O` gave CYP2C9 inh inactive, PostGolgi yeast inactive, PostGolgi ctrl inactive, CYP2C19 act inactive, CYP2C19 inh inactive and CYP2C9 act inactive.
CCc1c(C)nc2cc(-c3ccc(OC)c(OC)c3)nn2c1NCC1CC1 was read as CYP2C9 inh inactive, PostGolgi yeast inactive, PostGolgi ctrl inactive, CYP2C19 act inactive, CYP2C19 inh inactive and CYP2C9 act inactive.
COCCn1nnnc1C(C(C)C)N1CCC(Cc2ccccc2)CC1 (stereo not given) was read as CYP2C9 inh 55.8, PostGolgi yeast inactive, PostGolgi ctrl inactive, CYP2C19 act inactive, CYP2C19 inh 90.6 and CYP2C9 act inactive.
Screening CCS(=O)(=O)NCCc1csc(C)n1 returned CYP2C9 inh inactive, PostGolgi yeast inactive, PostGolgi ctrl inactive, CYP2C19 act inactive, CYP2C19 inh inactive and CYP2C9 act inactive.
COC(=O)CNC(=O)CN1C(=O)N(c2ccc(Cl)cc2)C(N(O)C(=O)Nc2ccc(Cl)cc2)C1(C)C (stereo not given) was read as CYP2C9 inh inactive, PostGolgi yeast inactive, PostGolgi ctrl inactive, CYP2C19 act inactive, CYP2C19 inh inactive and CYP2C9 act inactive.
O=P(COc1ccccc1)(c1ccccc1)c1ccccc1 was read as CYP2C9 inh 71.8, PostGolgi yeast inactive, PostGolgi ctrl inactive, CYP2C19 act inactive, CYP2C19 inh inactive and CYP2C9 act inactive.
For CC(C)(CNC(=O)c1cc2ccccc2o1)N1CCOCC1 the results were CYP2C9 inh inactive, PostGolgi yeast inactive, PostGolgi ctrl inactive, CYP2C19 act inactive, CYP2C19 inh inactive and CYP2C9 act inactive.
For O=C1NC(c2ccccc2)(C(F)(F)F)SC2=NCCCN12 (stereo not given) the results were CYP2C9 inh inactive, PostGolgi yeast inactive, PostGolgi ctrl inactive, CYP2C19 act inactive, CYP2C19 inh 68 and CYP2C9 act inactive.
For CCC(=O)Nc1ccc(S(=O)(=O)N2CCc3ccccc3C2)cc1 the results were CYP2C9 inh inactive, PostGolgi yeast inactive, PostGolgi ctrl inactive, CYP2C19 act inactive, CYP2C19 inh 86 and CYP2C9 act inactive.
For Cc1ccc(C(=O)NCCNc2ccc(Cl)cc2[N+](=O)[O-])o1 the results were CYP2C9 inh 55, PostGolgi yeast inactive, PostGolgi ctrl 31, CYP2C19 act inactive, CYP2C19 inh inactive and CYP2C9 act inactive.
`O=C(Cc1cccs1)N1CCC(c2nc3c(nnn3Cc3ccccc3Cl)c(=O)[nH]2)CC1` gave CYP2C9 inh 100, PostGolgi yeast inactive, PostGolgi ctrl inactive, CYP2C19 act inactive, CYP2C19 inh 79 and CYP2C9 act inactive.
For O=C(CSc1nnc(-c2ccccc2)n1Cc1ccccc1)N1CCCC1 the results were CYP2C9 inh inactive, PostGolgi yeast inactive, PostGolgi ctrl inactive, CYP2C19 act inactive, CYP2C19 inh inactive and CYP2C9 act inactive.
COc1ccc(NC(=O)CSc2nc3ccccc3c(=O)n2CCCN2CCCCC2)c(OC)c1 was read as CYP2C9 inh inactive, PostGolgi yeast inactive, PostGolgi ctrl inactive, CYP2C19 act inactive, CYP2C19 inh 64 and CYP2C9 act inactive.

Bioassay records deposited in PubChem BioAssay by several laboratories.
